Inconclusive results are not listed. Calls of active or inactive are those of the source. Unless noted, the call rests on the fitted dose curve; in most records, active means well fitted curve in the direction sought with a large enough effect in the repeat runs; inconclusive means weak or mixed curves; inactive means no such curve, though single readings can be large; an effect the other way counts as inactive or inconclusive.
Key:
[1] = A CellTox Green Cytotoxicity Assay to monitor cytotoxicity in HEK293 cells - 8 hour (AID 1224884); further: nearly all actives have a fitted effect of over 35% in size
In short: (§1)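 Each value comes from one timepoint of a single continuous run in which HEK293 cells with CellTox Green were exposed to compound for up to 40 h at 37 C, dye fluorescence rising with cell death.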

[2] = qHTS RealTime-Glo MT Cell Viability Assay in HepG2 cells - 16 hour (AID 1224885); further: nearly all actives have a fitted effect of over 50% in size
In short: (§2)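 HepG2 cells were seeded at 600 cells/well together with NanoLuc luciferase and a cell-permeant prosubstrate, preincubated 5 h at 37 C/5% CO2, then pin-dosed with compounds in DMSO. Nonlytic luminescence from viable cells was read at each time point.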

[3] = qHTS RealTime-Glo MT Cell Viability Assay in HEK293 cells - 24 hour (AID 1224886); further: top concentration of the series differs between compounds; nearly all actives have a fitted effect of over 50% in size
In short: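 HEK293 cells were seeded at 600 cells/well together with NanoLuc luciferase and cell-permeant prosubstrate, preincubated 5 h at 37 C/5% CO2, then given compound in DMSO by pintool. Luminescence from viable-cell prosubstrate reduction was read repeatedly over 40 h.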

[4] = qHTS RealTime-Glo MT Cell Viability Assay in HEK293 cells - 8 hour (AID 1224887); further: top concentration of the series differs between compounds; nearly all actives have a fitted effect of over 50% in size
In short: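 qHTS format; HEK293 cells with NanoLuc/prosubstrate reagent, 37 C/5% CO2 for 5 h pre-dosing; compounds 23 nL in DMSO; luminescence at each time point reflects viable cells.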

[5] = A CellTox Green Cytotoxicity Assay to monitor cytotoxicity in HEK293 cells - 16 hour (AID 1224888); further: nearly all actives have a fitted effect of over 35% in size
In short: as §1

[6] = qHTS RealTime-Glo MT Cell Viability Assay in HepG2 cells - 0 hour (AID 1224889); further: nearly all actives have a fitted effect of over 50% in size
In short: as §2

[7] = A CellTox Green Cytotoxicity Assay to monitor cytotoxicity in HepG2 cells - 8 hour (AID 1224890); further: nearly all actives have a fitted effect of over 45% in size
In short: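 Continuous culture of HepG2 cells with a membrane-impermeant DNA dye; rising fluorescence marks dead cells. Compound exposure lasted up to 40 h at 37 C, with reads every 8 h from 0 h.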

[8] = qHTS assay to identify small molecule antagonists of the estrogen receptor alpha (ER-alpha) signaling pathway using the BG1 cell line in the presence of 0.1 nM 17-beta-estradiol - cell viability counter screen (AID 1259241); further: nearly all actives have a fitted effect of over 40% in size
In short: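 Cytotoxicity counter-screen: live-cell protease activity measured by fluorescence (30 min reagent step) in the same wells. Cells were VM7Luc4E2 with endogenous ER-alpha and ERE-driven luciferase, treated 22 hr at 37C alongside 0.1 nM 17beta-estradiol final.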

[9] = qHTS assay to identify small molecule antagonists of the androgen receptor (AR) signaling pathway using the MDA cell line in the presence of 0.5 nM R1881 - cell viability counter screen (AID 1259242); further: nearly all actives have a fitted effect of over 45% in size
In short: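 Fluorescence from CellTiter-Fluor, which reports protease activity of live cells, was read 30 min after reagent addition to MDA-kb2 cells that had been incubated 16 hr with compound and 0.5 nM R1881.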

[10] = target: Estrogen receptor (Homo sapiens) (UniProt P03372); assay: qHTS assay to identify small molecule antagonists of the estrogen receptor alpha (ER-alpha) signaling pathway using the BG1 cell line in the presence of 0.1 nM 17-beta-estradiol (AID 1259244); further: nearly all actives have a fitted effect of over 50% in size
Estrogen receptor (Homo sapiens), sequence (P03372 whole entry, looked up): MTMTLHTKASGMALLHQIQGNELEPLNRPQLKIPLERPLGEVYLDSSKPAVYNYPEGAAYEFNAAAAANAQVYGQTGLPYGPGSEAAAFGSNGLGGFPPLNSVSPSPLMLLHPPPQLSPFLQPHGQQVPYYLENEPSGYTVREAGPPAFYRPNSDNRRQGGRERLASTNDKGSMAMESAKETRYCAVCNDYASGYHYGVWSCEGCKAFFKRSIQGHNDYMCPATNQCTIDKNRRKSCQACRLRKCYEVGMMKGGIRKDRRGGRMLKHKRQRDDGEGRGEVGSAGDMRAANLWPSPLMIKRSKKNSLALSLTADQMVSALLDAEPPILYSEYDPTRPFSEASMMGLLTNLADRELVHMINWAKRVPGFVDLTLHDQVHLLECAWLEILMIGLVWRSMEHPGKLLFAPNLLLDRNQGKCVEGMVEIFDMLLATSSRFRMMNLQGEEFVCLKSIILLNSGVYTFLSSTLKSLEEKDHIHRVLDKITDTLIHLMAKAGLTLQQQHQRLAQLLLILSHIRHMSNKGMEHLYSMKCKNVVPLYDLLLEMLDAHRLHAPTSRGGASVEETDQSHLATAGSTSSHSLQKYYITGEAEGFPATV
In short: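 Quantitative high-throughput screen in VM7Luc4E2 cells: compound plus 0.1 nM E2 (final), 22 h, 37C, 5% CO2; ONE-Glo added, 30 min room temperature, luminescence measured.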

[11] = qHTS assay to identify small molecule HDAC inhibitors (AID 1259364); further: top concentration of the series differs between compounds; nearly all actives have a fitted effect of over 45% in size
In short: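 Endogenous HDAC class I/II activity was measured in wild-type HCT-116 cells by HDAC-Glo luminescence after 2 h compound treatment.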

[12] = qHTS assay to identify small molecule HDAC inhibitors - cell viability counter screen (AID 1259365)
In short: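 CellTiter-Glo luminescence (30 min, room temperature) reported viability after a 2 h compound exposure at 37 C. Cells: wild-type HCT-116, 1,500 per well, seeded the night before.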

[13] = qHTS assay to identify small molecule agonists of the sonic hedgehog signaling (Shh) pathway - cell viability counter screen (AID 1259366); further: nearly all actives have a fitted effect of over 50% in size
In short: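 Cytotoxicity counter screen: CellTiter-Fluor reagent added after 23 h compound exposure, then 1 h at 37C and fluorescence read. Cells were 3T3 Gli1-Luc, seeded 2,000 per well and dosed 4 h post-plating.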

[14] = qHTS assay to identify small molecule antagonists of the sonic hedgehog signaling (Shh) pathway - cell viability counter screen (AID 1259367); further: nearly all actives have a fitted effect of over 55% in size
In short: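 Seed 3T3 Gli1-Luc cells at 2,000 per well; incubate 4 hr; add compound in DMSO, then conditioned medium; incubate at 37C with 5% CO2; add CellTiter-Fluor after 23 hr; read fluorescence 1 hr later.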

[15] = qHTS assay to identify small molecule agonists of the sonic hedgehog signaling (Shh) pathway (AID 1259368; calls by dose curve;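 further: NIH/3T3-derived 3T3Gli1-Luc cells carrying a stable Gli1-driven firefly luciferase reporter; series mostly up to about 92 µM; nearly all actives have a fitted effect of over 15% in size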)
In short: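 Luminescent signal was taken as a measure of Gli1-controlled luciferase expression in stably transfected NIH/3T3-derived cells that had been treated for 24 hr with compounds delivered in DMSO.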

[16] = qHTS assay to identify small molecule antagonists of the sonic hedgehog signaling (Shh) pathway (AID 1259369; calls by dose curve; further: nearly all actives have a fitted effect of over 45% in size)
In short: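 Screening used 3T3Gli1-Luc cells at 2,000 per well, compounds delivered in DMSO, and conditioned medium as agonist stimulus; plates incubated 24hr at 37 C and 5% CO2 before a 30min luciferase step.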

[17] = target: Androgen receptor (Homo sapiens) (UniProt P10275); assay: qHTS assay to identify small molecule antagonists of the androgen receptor (AR) signaling pathway using the MDA cell line in the presence of 0.5 nM R1881 (AID 1259243); further: nearly all actives have a fitted effect of over 50% in size
Androgen receptor (Homo sapiens), sequence (P10275 whole entry, looked up): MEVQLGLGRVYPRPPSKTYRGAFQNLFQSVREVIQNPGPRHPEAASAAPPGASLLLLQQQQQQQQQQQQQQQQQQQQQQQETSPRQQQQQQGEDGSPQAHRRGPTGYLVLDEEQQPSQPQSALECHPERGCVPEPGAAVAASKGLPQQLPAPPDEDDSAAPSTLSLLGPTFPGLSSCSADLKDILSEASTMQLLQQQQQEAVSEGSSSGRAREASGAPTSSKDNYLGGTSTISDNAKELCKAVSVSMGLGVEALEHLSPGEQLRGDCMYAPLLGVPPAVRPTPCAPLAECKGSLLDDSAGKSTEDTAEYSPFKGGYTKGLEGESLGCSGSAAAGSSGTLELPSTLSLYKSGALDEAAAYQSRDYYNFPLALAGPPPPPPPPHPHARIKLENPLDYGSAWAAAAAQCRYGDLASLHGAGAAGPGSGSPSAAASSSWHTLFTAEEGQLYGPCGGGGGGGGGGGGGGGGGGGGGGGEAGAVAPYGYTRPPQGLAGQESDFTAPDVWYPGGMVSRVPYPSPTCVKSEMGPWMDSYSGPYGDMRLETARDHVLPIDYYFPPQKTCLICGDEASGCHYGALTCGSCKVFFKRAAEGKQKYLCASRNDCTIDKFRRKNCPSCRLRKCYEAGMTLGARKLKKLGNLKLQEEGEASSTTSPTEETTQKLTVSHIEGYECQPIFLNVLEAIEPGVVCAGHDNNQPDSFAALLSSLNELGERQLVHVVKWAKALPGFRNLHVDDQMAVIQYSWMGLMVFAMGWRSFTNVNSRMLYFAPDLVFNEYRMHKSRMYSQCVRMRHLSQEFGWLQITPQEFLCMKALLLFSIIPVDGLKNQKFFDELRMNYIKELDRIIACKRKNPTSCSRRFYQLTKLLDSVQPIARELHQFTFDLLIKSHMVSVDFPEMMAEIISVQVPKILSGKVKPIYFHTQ
In short: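 Inhibition of R1881 (0.5 nM final) induced reporter signal was measured in human MDA-kb2 cells; note the MMTV promoter also responds to GR. Exposure lasted 16 hr at 37C.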

[18] = target: Estrogen receptor beta (Homo sapiens) (UniProt Q92731); assay: qHTS assay to identify small molecule antagonists of the estrogen receptor beta (ER-beta) signaling pathway (AID 1259378; active means well fitted inhibition curve with a large enough effect in the signal ratio in the repeat runs, not every such curve was filed as active; the % refers to the signal ratio)
Estrogen receptor beta (Homo sapiens), sequence (Q92731 whole entry, looked up): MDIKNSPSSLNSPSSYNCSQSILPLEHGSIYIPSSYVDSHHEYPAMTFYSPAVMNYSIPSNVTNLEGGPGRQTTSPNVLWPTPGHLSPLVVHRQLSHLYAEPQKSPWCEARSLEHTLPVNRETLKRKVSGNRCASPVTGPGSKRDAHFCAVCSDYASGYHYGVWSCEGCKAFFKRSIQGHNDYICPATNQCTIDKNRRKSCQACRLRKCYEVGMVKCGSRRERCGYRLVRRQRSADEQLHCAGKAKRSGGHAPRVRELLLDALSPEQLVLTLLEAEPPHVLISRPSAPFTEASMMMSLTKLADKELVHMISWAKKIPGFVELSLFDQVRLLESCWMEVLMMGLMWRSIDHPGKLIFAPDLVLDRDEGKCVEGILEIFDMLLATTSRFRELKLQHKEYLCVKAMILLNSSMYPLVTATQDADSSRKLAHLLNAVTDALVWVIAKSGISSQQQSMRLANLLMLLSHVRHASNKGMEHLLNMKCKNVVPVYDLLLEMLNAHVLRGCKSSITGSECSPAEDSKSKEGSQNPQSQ
In short: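 ER-beta-UAS-bla HEK293T cells in 2% charcoal-stripped FBS medium treated with compound plus 1nM final 17-beta-estradiol for 16 hr at 37C. Beta-lactamase reporter read by FRET substrate fluorescence after 2 hours at room temperature.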

[19] = target: Estrogen receptor beta (Homo sapiens) (UniProt Q92731); assay: qHTS assay to identify small molecule agonists of the estrogen receptor beta (ER-beta) signaling pathway (AID 1259377; active means well fitted activation curve with a large enough effect in the signal ratio in the repeat runs, not every such curve was filed as active; the % refers to the signal ratio)
In short: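 Ratiometric beta-lactamase FRET read-out came after 2 h substrate loading at room temperature. It followed 16 h compound treatment at 37C of GripTite HEK293T cells carrying a UAS-bla reporter, plated in 2% charcoal-stripped FBS medium.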
On the % scale 0 is the no-effect control and ±100 the full control effect.

CC/C=C(\C)C=O
inactive: Potency [1] | Potency [2] | Potency [3] | Potency [4] | Potency [5] | Potency [6] | Potency [7] | Potency [8] | Potency [9] | Potency [10] | Potency [11] | Potency [12] | Potency [13] | Potency [14] | Potency [15] | Potency [16]

Cc1c[nH]c(=O)[nH]c1=O
inactive: Potency [1] | Potency [2] | Potency [3] | Potency [4] | Potency [5] | Potency [6] | Potency [7] | Potency [8] | Potency [9] | Potency [17] | Potency [10] | Potency [12] | Potency [13] | Potency [14] | Potency [15] | Potency [16] | Potency [18]

Nc1ccc2c(S(=O)(=O)O)cccc2c1S(=O)(=O)O
inactive: Potency [1] | Potency [2] | Potency [3] | Potency [4] | Potency [5] | Potency [6] | Potency [7] | Potency [8] | Potency [9] | Potency [17] | Potency [11] | Potency [12] | Potency [13] | Potency [14] | Potency [15] | Potency [16]

O=[N+]([O-])c1ccc(CO)cc1
inactive: Potency [1] | Potency [2] | Potency [3] | Potency [4] | Potency [5] | Potency [6] | Potency [7] | Potency [8] | Potency [9] | Potency [17] | Potency [10] | Potency [11] | Potency [12] | Potency [13] | Potency [14] | Potency [15] | Potency [16] | outcome [19] | Potency [18]

C=CC(C)(C)O
inactive: Potency [1] | Potency [2] | Potency [3] | Potency [4] | Potency [5] | Potency [6] | Potency [7] | Potency [8] | Potency [9] | Potency [17] | Potency [10] | Potency [11] | Potency [12] | Potency [13] | Potency [14] | Potency [15] | Potency [16] | Potency [18]

O=C1OCc2ccccc21
inactive: Potency [1] | Potency [2] | Potency [3] | Potency [4] | Potency [5] | Potency [6] | Potency [7] | Potency [8] | Potency [9] | Potency [17] | Potency [10] | Potency [11] | Potency [12] | Potency [13] | Potency [14] | Potency [15] | Potency [16] | outcome [19] | Potency [18]

COc1cc(C(C)C)ccc1C
inactive: cytotoxicity increase [1] -0.16% [at 15.8 µM] | activity change, negative = cytotoxic [2] -0.349% [at 15.8 µM] | activity change, negative = cytotoxicity [3] 0.818% [at 15.8 µM] | activity change, negative = cytotoxicity [4] 1.54% [at 15.8 µM] | activity change [5] -2.08% [at 15.8 µM, active compounds read high] | activity change, negative = cytotoxicity [6] -5.12% [at 15.8 µM] | cytotoxicity increase [7] -11.9% [at 15.8 µM] | activity change, negative = cytotoxicity [8] -2.73% [at 19 µM] | viability change, negative = cytotoxic [9] 0.996% [at 19 µM] | activity, negative = inhibition [17] -0.285% [at 19 µM] | activity change, negative = inhibition [11] 3.05% [at 19 µM] | activity change, negative = cytotoxicity [12] 0.521% [at 19 µM] | viability change, negative = cytotoxic [13] 0.547% [at 19 µM] | viability change, negative = cytotoxic [14] 0.176% [at 19 µM] | activity change [15] 1.1% [at 18.9 µM, active compounds read high] | activity change, negative = inhibition [16] -24.4% [at 19 µM] | activity, negative = inhibition [18] -9.09% [at 19 µM]

C/C(=N\[Si](C)(C)C)O[Si](C)(C)C
inactive: Potency [1] | Potency [2] | Potency [3] | Potency [4] | Potency [5] | Potency [6] | Potency [7] | Potency [8] | Potency [9] | Potency [17] | Potency [10] | Potency [11] | Potency [12] | Potency [13] | Potency [14] | Potency [15] | Potency [16]

CCC(O)CO (configuration not stated)
inactive: Potency [1] | Potency [2] | Potency [3] | Potency [4] | Potency [5] | Potency [6] | Potency [7] | Potency [8] | Potency [9] | Potency [17] | Potency [10] | Potency [11] | Potency [12] | Potency [13] | Potency [14] | Potency [15] | Potency [16] | Potency [18]

C=CC(=O)OCCOC1C2CCC1C1CC=CC12 (configuration not stated)
inactive: cytotoxicity increase [1] -0.0811% [at 15.8 µM] | activity change, negative = cytotoxic [2] 0.672% [at 15.8 µM] | activity change, negative = cytotoxicity [3] -2.24% [at 15.8 µM] | activity change, negative = cytotoxicity [4] -0.849% [at 15.8 µM] | activity change [5] -0.617% [at 15.8 µM, active compounds read high] | activity change, negative = cytotoxicity [6] 5.34% [at 15.8 µM] | cytotoxicity increase [7] -9.41% [at 15.8 µM] | activity change, negative = cytotoxicity [8] 0.54% [at 19 µM] | viability change, negative = cytotoxic [9] 0.35% [at 19 µM] | activity, negative = inhibition [17] -0.369% [at 19 µM] | activity change, negative = inhibition [10] 2.43% [at 19 µM] | activity change, negative = cytotoxicity [12] 3.58% [at 19 µM] | viability change, negative = cytotoxic [13] 9.3% [at 19 µM] | viability change, negative = cytotoxic [14] 5.82% [at 19 µM] | activity change [15] -1.29% [at 18.9 µM, active compounds read high] | activity change, negative = inhibition [16] 6.04% [at 19 µM]

Oc1ccc2c(c1)CCC2
inactive: Potency [1] | Potency [2] | Potency [3] | Potency [4] | Potency [5] | Potency [6] | Potency [7] | Potency [8] | Potency [9] | Potency [17] | Potency [10] | Potency [11] | Potency [12] | Potency [13] | Potency [14] | Potency [15] | Potency [18]

CC1=CC[C@@H](C(C)(C)O)CC1
inactive: Potency [1] | Potency [2] | Potency [3] | Potency [4] | Potency [5] | Potency [6] | Potency [7] | Potency [8] | Potency [9] | Potency [17] | Potency [10] | Potency [11] | Potency [12] | Potency [13] | Potency [14] | Potency [15] | Potency [16]

From PubChem BioAssay (Tox21)
